Assay outcomes (PubChem BioAssay)
KCNQ2 inh: inhibitors of rat KCNQ2 potassium channel; 310,000 tested, 1.1% active; O88943; AID 2156; CHO-K1 KCNQ2, FluxOR thallium flux, 20 min; stronger effect = lower value; B-score at 10 µM;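 active = fluorescence ratio B-score at most minus 3 library SDs, with starting brightness B-score within 2 library SDs, cut at about -5.5 in these data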
KCNQ2 pot: enhances the rat KCNQ2 potassium channel | 310,000 tested, 0.54% active | O88943 | CHO-K1 KCNQ2, FluxOR thallium flux fluorescence; stronger effect = higher value | B-score at 10 µM | AID 2239;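 active = fluorescence ratio B-score at least 3 SD of library B-scores, with initial fluorescence B-score within 3 of them, cut at about 5.3 in these data; same plate scores as AID 2156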;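 note: B-score of peak minus minimum over baseline fluorescence ratio after K+ and Tl+ stimulus; positive B-score means potentiation of KCNQ2 with more thallium influx and brighter signal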
An asterisk follows results filed as active; i = inactive; · = no result shown. Shown are actives, neighbours in structure and some others; about 1.6% of the full set was active somewhere.

SMILES	KCNQ2 inh	KCNQ2 pot
CN(C(=O)C1CCC(=O)N(CCCN2CCCC2=O)C1)C(C1CC1)C1CC1 (stereo unspecified)	i	0.87
CCn1c(=O)c([N+](=O)[O-])c(NCCN(C)C)c2ccccc21	i	·
COc1ccccc1/C(O)=C(\C#N)c1nc2ccccc2[nH]1	i	·
COc1ccc(CCC(C)NCc2ccc(Cl)c(Cl)c2)cc1 (stereo unspecified)	i	·
CCOC(=O)CCC(=O)Nc1ccc([N+](=O)[O-])cc1C	i	0.17
CCOC(=O)c1ccc(NC(=O)COc2ccccc2CNCCc2ccccc2)cc1	-6.8*	-6.8
CC(=O)N1CCc2cc(Br)cc(S(=O)(=O)NCCCN(C)Cc3ccccc3)c21	i	·
CCCCOC(=O)Cn1c(=O)c2c(nc(Br)n2Cc2ccccc2)n(C)c1=O	-7.5*	-7.5
CCN(CC)c1ccc2cc(S(=O)(=O)c3ccc(Cl)cc3)c(=O)oc2c1	-6.2*	-6.2
CC(C)C[C@H]1CN=C(Nc2ccccc2)N1CCCC1CCCC1	i	·
S=c1[nH]cnc2scc(-c3ccccc3)c12	i	11*
Cc1ccc(S(=O)(=O)Nc2cccc3ncccc23)s1	i	6*
Cc1ccc(Cl)cc1NC(=S)NN	i	·
COc1cc(N2N=C(c3ccccc3)CC2c2ccccc2)c(C=O)cc1C=O (stereo unspecified)	i	·
COc1ccc(-c2cc(C(F)(F)F)n3ncc(C(=O)Nc4c(C)n(C)n(-c5ccccc5)c4=O)c3n2)cc1	i	·
Cc1ccc(C(C[N+](=O)[O-])c2c(N)n(C)c(=O)n(C)c2=O)cc1 (stereo unspecified)	-8*	-8
CCN(CCCNC(=O)CN(C)S(=O)(=O)c1ccc2c(c1)CCC(=O)N2)c1cccc(C)c1	i	·
Oc1ccccc1-c1n[nH]c(=S)n1Cc1ccccc1	i	3.3
COc1ccc(C(=O)Nc2ccccc2N2CCOCC2)cc1Br	-6.3*	-6.3
Cc1c(CCOC(=O)C23CC4(C)CC(C)(CC(C)(C4)C2)C3)sc[n+]1CC(=O)c1ccccc1	i	·
CCOC(=O)CN(C(=O)CSc1nnc(-c2ccc(OC)c(OC)c2)o1)c1ccc(F)cc1	-6.6*	-6.6
CC1(C)CC(=O)C(=Cc2cn(CCC#N)nc2-c2ccc(F)cc2)C(=O)C1	i	6.5*
COc1ccc(N2CCN(c3nc4ccccc4n3CC(=O)c3ccccc3)CC2)cc1	-6.3*	-6.3
COc1ccccc1NCC(O)Cn1c2ccccc2c2ccccc21 (stereo unspecified)	i	0.4
CC(C)(C)OC(=O)NC(CCCCNC=O)C(=O)O (stereo unspecified)	-6.6*	-6.6
SMILES	KCNQ2 inh	KCNQ2 pot
Cc1ccc(NC(=S)/C(=C(\[O-])c2ccc(Cl)s2)[n+]2cccc(CO)c2)cc1C	-7.8*	-7.8
COc1ccc(/C=C2\C(=O)ON=C2c2ccccc2)cc1	i	·
CCOc1ccc(CNCCN2CCCC2)cc1	i	·
Cc1ccc(-n2ncc3c2CCCC3NC(=O)CSc2ccccn2)cc1C (stereo unspecified)	i	·
O=C(CCNS(=O)(=O)c1cccc2nonc12)NC1CCCCC1	i	0.78
CCc1ccc(C(=O)Nn2c(C)nc3ccccc3c2=O)cc1	i	1.4
CC(C)c1ccc(N2C(=O)CC(NNC(=O)c3cccnc3)C2=O)cc1 (stereo unspecified)	i	·
CCOC(=O)CN1C(=O)C(C)(C)Oc2ccc(C(=O)Nc3ccccc3OC)cc21	-6.5*	-6.5
CCc1ccc(NC(=O)CCC(=O)Nc2nnc(C(F)(F)F)s2)cc1	i	4
CCCOc1cccc(-c2cc(C(=O)N/N=C/c3cccnc3)c3ccccc3n2)c1	-5.8*	-5.8
Cc1ccc(S(=O)(=O)N2CCN(CC(=O)N(CC(C)C)c3c(N)n(CC(C)C)c(=O)[nH]c3=O)CC2)c(C)c1	i	1.7
CCNC(=S)N/N=C/c1cccc(OCc2c(F)cccc2Cl)c1	i	0.06
CCOc1cc(/C=C2/C(=O)ON=C2C)cc(Br)c1O	i	0.24
CC(C)(C)c1ccc(C(=O)Nc2nnc(C3=COCCO3)o2)cc1	i	3.6
O=C(Nc1ccccc1[N+](=O)[O-])c1cccnc1Cl	i	0.59
CCCCCC(C)n1[nH]c(=O)cc1N (stereo unspecified)	i	0.71
Cc1ccccc1-n1nc2c(c1NC(=O)/C=C\c1ccc3c(c1)OCO3)CSC2	-6.7*	-6.7
COc1ccc(-n2c(C)cc(/C=C3\SC(=S)N(Cc4ccco4)C3=O)c2C)cc1	i	·
CCOC(=O)c1n[nH]c2ccccc12	i	1.3
Cc1ccc2[nH]c(=O)c(C(c3nnnn3C3CCCC3)N3CCCc4ccccc43)cc2c1 (stereo unspecified)	i	0.06
COc1cc(NC(=S)NCc2cccnc2)cc(OC)c1	-7.4*	-7.4
COC(=O)c1ccccc1NC(=O)c1cc2sccc2n1C	-6.1*	-6.1
O=C(NCc1ccco1)Nc1ccc2snnc2c1	i	6.1*
